Rce1 inhib: yeast Ras-converting enzyme inhibition. Q03530. yeast membranes, quenched prenylated peptide cleavage fluorescence. calls only. actives 0.27% (n = 290,000). AID 2563;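 active = fall in fluorescence gain of 50% or more versus controls, with final raw signal at or below 3038400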;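 note: plate controls were neutral control wells for no effect and wells lacking membranes for full effect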
Target sequence (Q03530 whole entry, looked up): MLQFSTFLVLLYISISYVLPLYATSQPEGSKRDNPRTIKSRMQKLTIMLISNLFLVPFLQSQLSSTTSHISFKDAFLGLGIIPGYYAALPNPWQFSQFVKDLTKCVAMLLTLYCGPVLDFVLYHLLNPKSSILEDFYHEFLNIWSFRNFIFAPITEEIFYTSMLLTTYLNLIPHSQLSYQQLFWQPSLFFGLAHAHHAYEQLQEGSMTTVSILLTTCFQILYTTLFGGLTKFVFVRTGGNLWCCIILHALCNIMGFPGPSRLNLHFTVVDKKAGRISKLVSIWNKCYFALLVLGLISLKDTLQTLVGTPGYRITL
C2C12 statin: protects C2C12 myotubes from simvastatin toxicity; rescue of ATP level, % at 7.49 µM; ATP luminescence, 48 h; scaled: DMSO 0, geranylgeraniol control 100; actives 0.78% (n = 330,000);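 active = mean ATP rescue above about 67%, or every replicate alone reaching that limit, limit read from the data, passing the limit was not always enough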;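 note: myotubes were challenged with 10 µM simvastatin during compound exposure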
PGC1a acetyl inh: modulators of PGC1a acetylation | U2OS PGC1a acetylation, AlphaScreen anti-acetyl-lysine; with virally co-expressed GCN5 acetyltransferase | inhibition, % at 15.6 µM | actives 0.17% (n = 350,000) | AID 651687;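 active = every replicate shows inhibition of at least 40%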;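 note: 0% = neutral control wells and 100% = positive control wells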
AI-2 QS mod: Vibrio harveyi AI-2 quorum sensing modulation. Vibrio harveyi JMH597 AI-2 luminescence/OD600 ratio, 9 h; active compounds read low; strain lacks LuxN and CqsS sensors; 0 = neutral-control median. activity change, % at 7.5 µM. actives 0.4% (n = 300,000). AID 2094; in the data active = activity change below about -75%, passing the limit was not always enough;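 note: luminescence divided by OD600 gain over 9 h not by final OD600 alone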
HIF act: HIF pathway transcriptional activation; U2OS HRE-luciferase reporter, luminescence; normalized: DMSO 0%, desferrioxamine 100%; activation, % at 7.5 µM (by protocol); actives 0.32% (n = 300,000);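 active = mean activation of at least 10% of the iron chelator positive control signal, with at least half of replicates also reaching 10%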
An asterisk follows results filed as active; i = inactive; ? = inconclusive; . = no result shown; + = active, no number. Rows were chosen to be rich in hits. Some 1.3% of all compounds tested hit in one or more screens of this group.

SMILES	Rce1 inhib	C2C12 statin	PGC1a acetyl inh	AI-2 QS mod	HIF act
N#Cc1nc(-c2cccs2)oc1NCc1ccco1	?	-1.2	.	-57.7	.
c1ccc(Cn2ncc3c(NCc4ccco4)ncnc32)cc1	i	-2.3	12.4	3.4	-0.1
COCCN=C1N[C@@H](c2ccccc2)C(C(=O)OC)=C(C)N1Cc1ccccc1	i	110.1*	-1.4	0.1	0.6
C[C@@H]1CN([C@@H](C)CO)C(=O)Cc2cc(NC(=O)Nc3cccc4ccccc34)ccc2O[C@@H]1CN(C)Cc1ccc(C(F)(F)F)cc1	.	97.6*	-9.9	.	.
O=C(C1=C[C@@H](C2CCCCC2)C[C@@H](OCCCCO)O1)N1CCN(Cc2ccc3c(c2)OCO3)CC1	i	-2.6	-6.1	3.5	-1.8
CCSc1nnc(NC(=O)c2c(-c3ccccc3Cl)noc2C)s1	i	126.0*	-2.3	20.2	-24.0
Nc1ncnc(NCc2ccccc2)c1[N+](=O)[O-]	i	.	.	29.5	0.2
CCN1[C@@H]2c3ccc(-c4ccccc4F)c(=O)n3C[C@@H]2[C@@H](CO)[C@@H]1C(=O)NC1CCCC1	.	6.0	-3.0	.	.
CO[C@@H]1CN(C)C(=O)c2cc(NC(=O)CC(F)(F)F)ccc2OC[C@H](C)N(C(=O)c2ccccc2F)C[C@H]1C	.	.	4.6	.	.
Cc1ccc(SCc2c(C(=O)N/N=C/c3ccccc3)nnn2-c2nonc2N)cc1	+	.	-2.9	0.7	0.2
CC(C)(C)c1ccc(NC(=O)Nc2ccc(F)cc2)cc1	i	.	13.3	-84.8*	1.2
CCC(=O)N1CC2(CN(C(=O)Nc3ccc(F)cc3)C2)c2c([nH]c3cc(OC)ccc23)[C@@H]1CO	.	.	1.5	.	.
Cc1ccc(-c2nc3ccccc3[nH]2)cc1NC(=O)c1ccco1	.	116.0*	12.6	-0.7	0.6
COc1cccc(-c2ccc3n(c2=O)C[C@H]2[C@H](CO)[C@@H](C(=O)N(C)C)N(C(=O)C4CC4)[C@@H]32)c1	.	29.9	.	.	.
COCC#Cc1ccc2c(c1)O[C@@H](CN(C)Cc1ccc(F)cc1)[C@@H](C)CN([C@H](C)CO)S2(=O)=O	.	6.9	-27.3	.	.
C=C1CC(c2ccc(-c3ccccc3)cc2)OC1=O (configuration not stated)	.	.	1.9	.	.
O=[N+]([O-])c1ccc(Sc2cccc[n+]2[O-])c2nonc12	i	.	.	-128.9*	-4.8
CC(=O)Nc1ccc(S(=O)(=O)Nc2nc3nc(-c4ccccc4)cc(-c4ccccc4)n3n2)cc1	i	17.3	.	24.9	-29.9
O=C(Nc1ccc(F)cc1)Nc1ccc(S(=O)(=O)N2CCCC2)cc1	.	-3.1	7.9	.	.
C[C@H](CO)N1C[C@H](C)[C@H](CN(C)C(=O)c2ccccc2F)Oc2ncc(-c3ccc(F)cc3)cc2C1=O	.	-12.0	6.4	.	.
CCC(c1nnnn1C1CCCC1)N1CCN(c2ccccc2F)CC1 (configuration not stated)	i	124.3*	4.6	15.9	-0.4
O=[N+]([O-])c1ccc(S(=O)(=O)Nc2nc(-c3ccccc3)cs2)cc1	i	-19.1	-4.3	-3.3	-1.0
O=C(Nc1nc(-c2ccccn2)cs1)c1ccc([N+](=O)[O-])o1	+	240.5*	-11.1	?	1.5
O=C(Nc1ccc(F)cc1)NC1CCN(Cc2nnnn2Cc2ccco2)CC1	i	95.1*	8.0	16.6	-0.1
COc1ccc(C(=O)OCn2nnc3ccccc3c2=O)cc1OC	i	.	-6.5	25.4	-0.1
SMILES	Rce1 inhib	C2C12 statin	PGC1a acetyl inh	AI-2 QS mod	HIF act
CN(C)C(CNC(=O)NC1CCCCC1)c1cccnc1 (configuration not stated)	.	107.3*	-2.2	34.8	-0.2
O=C(C1=C[C@@H](C2CC2)C[C@@H](OCc2ccc(CO)cc2)O1)N1CCN(Cc2ccccc2)CC1	+	-10.1	-3.0	5.2	-1.3
C[C@H](CO)N1C[C@H](C)[C@H](CN(C)C(=O)c2ccccc2)OCCCC[C@H](C)Oc2ccc(NC(=O)Nc3ccccc3)cc2C1=O	.	.	12.7	.	.
O=C1C[C@@H]2c3c(cccc3CN1Cc1ccc(Cl)cc1)C[C@@H](O)[C@H]2O	.	118.5*	-7.5	.	.
O=c1c2ccccc2ncn1Cc1nc2ccccc2s1	i	113.9*	7.1	-32.7	0.0
O=c1cnnc(N/N=C/c2ccccn2)[nH]1	i	14.9	10.0	?	75.3*
